Source: PubChem
Pf Dd2 inh: inhibitors of Plasmodium falciparum Dd2 growth; 4.3% of 120,000 active; AID 1347417; P. falciparum Dd2 growth, SYBR Green, 72 h; Potency, µM (series often up to 28.9 µM), most hits filed as inhibitors; active means well fitted inhibition curve with a large enough effect; further: nearly all actives have a fitted effect of over 65% in size
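Infected erythrocytes (Dd2, 0.3% parasitemia, 2.5% hematocrit final) are added to compound in RPMI-1640/Albumax II medium, grown 72 h at 37C in low oxygen, then lysed with saponin/Triton-X containing SYBR Green and read by fluorescence.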
Each line names hits and unclear results; the compound was inactive in the other large screens. This excerpt belongs to a sample that is enriched for hits.

CC(C)NC(=O)C1CCN(C(=O)c2cc3sccc3n2Cc2ccc(Cl)cc2)CC1	Pf Dd2 inh 11µM
Cc1ccc(Cc2nc3ccccc3nc2SCC(=O)N2CCC(C)CC2)cc1	Pf Dd2 inh 10µM
O=C(CCc1nc2ccc(Cl)cc2[nH]1)N1CCc2nc3cc(-c4ccccc4)[nH]n3c(=O)c2C1	none
Cc1nn(-c2ccccc2)c(Oc2ccccc2F)c1CCC(=O)NCC(C)C	none
CN1CCC(NC[C@H]2COCc3nc4cccnc4n32)CC1	none
O=C(O)CCC(=O)N1CCC2(Cc3ccccc3N(C(=O)C3CCCC3)C2)C1 (configuration not stated)	none
CC(c1ccc2c(c1)OCCO2)N(C)C(=O)c1ccc2nccn2c1 (configuration not stated)	none
COc1cccc(CN2Cc3cc(NC(=O)c4cccs4)ccc3OCC2=O)c1	none
C#CCNC(=O)C[C@@H]1C[C@@H](C(C)C)[C@H](CO)C=C1C	none
COCC1CN(C(C)=O)CC12CCN(Cc1ccccc1C)CC2 (configuration not stated)	none
Cc1nocc1C(=O)N1C[C@@H](COc2ccccc2)[C@H](C(N)=O)C1	none
CCC[C@H]1CN(S(=O)(=O)c2ccc(CC)s2)C[C@@H]1N	none
O=C1CCCN1C1CCN(Cc2cccnc2)CC1	none
O=C(c1nccc2ccccc12)N1CCC2(CC1)NCCc1c2[nH]c2ccccc12	Pf Dd2 inh 4µM
CCNC(=O)c1c(NC(=O)COc2ccc(F)cc2)sc2c1CCCC2	none
COc1ccc(NC(=O)c2c(NC(=O)c3ccncc3)sc3c2CCC(C(C)(C)C)C3)cc1 (configuration not stated)	none
Cc1cc(S(=O)(=O)NCCc2noc(-c3ccccc3)n2)ccc1Cl	none
CCc1ccc(S(=O)(=O)N2CC(F)(F)C[C@H]2c2nnc(C)o2)cc1	none
CC(=O)c1ccc(NC(=O)N2C[C@@H]3C[C@H](C2)c2ccc(NC(=O)c4cccs4)c(=O)n2C3)cc1	none
CC(C)(C)NS(=O)(=O)C1CCS(=O)(=O)C1 (configuration not stated)	none
O=C(NCCOc1ccccc1)c1ccc2c(c1)OCCN(c1ccccc1)C2	none
Cn1cc(CN2CCCC(C(=O)N3CCOCC3)C2)c(-c2ccc(C3CCCCC3)cc2)n1 (configuration not stated)	none
COc1ccccc1-c1nnc2n1C(C(=O)N1CCN(c3ncccn3)CC1)CC2 (configuration not stated)	none
COc1ccc(CN2CCNC(=O)C2CC(=O)NCc2ccco2)c(F)c1 (configuration not stated)	none
Cc1ccc(N2CCN(C(=O)c3cnn(-c4ccc(C)c(C)c4)c3C3CCNCC3)CC2)c(C)c1	Pf Dd2 inh 5.62µM
CC(C)C[C@@H]1N[C@H](C(=O)O)Cc2cn(Cc3nccn3C)c3cccc1c23	none
c1cc(Cn2cncn2)cc(-n2ccnc2-c2cc3n(n2)CCCNC3)c1	none
Cc1cccc(NC(=O)N2CC=C(c3c[nH]c4ccccc34)CC2)c1C	Pf Dd2 inh 3.16µM
c1ccc(-c2noc(-c3cncnc3Nc3ccc4c(c3)OCO4)n2)cc1	Pf Dd2 inh 5.62µM
CNC(=O)[C@@H]1CN(S(=O)(=O)c2ccc3c(c2)CCC3)C[C@H]1c1n[nH]c(C)n1	none
Cc1cnc(CNCC2(O)CNCCOC2)cn1 (configuration not stated)	none
O=C1NCCCCCN(C(=O)c2ccncc2)[C@H]2CCC[C@@H]12	none
Cc1ccc2c(c1)N1C(=O)OC[C@@H]1CCN(Cc1cccc(Cl)c1)C2	none
CC(C)CC(=O)NCCC1CCN(C(=O)Nc2ccc(F)cc2F)CC1	none
Fc1ccc(CN2CCOC[C@H](Oc3ccccc3)C2)cc1	Pf Dd2 inh 12.6µM
CC(C)C(=O)N1CCCC2(Cc3ccccc3CN2[S+](=O)([O-])c2ccccc2)C1 (configuration not stated)	none
Cc1ncoc1C(=O)N1CCC(C(=O)N2CCCCCCNC(=O)CC2)CC1	none
Cn1ncc(CN2CCCC23CCN(c2ccc(C(F)(F)F)cn2)CC3)c1C1CC1	Pf Dd2 inh 11µM
CC(C)c1nc2c(c(-c3ccc(O)cc3)n1)CCN(Cc1cncs1)CC2	none
COCCC(=O)N1CCC2(CC1)CC(Cc1nc(-c3ccncc3)no1)CCO2 (configuration not stated)	none
COc1ccc(CN2CCc3nc(C4CC4)nc(-c4ccc(O)cc4)c3C2)cc1	none
O=C(CCC1CCN(S(=O)(=O)c2ccccc2)CC1)N1CCc2ccccc2C1	none
COc1ccc(C(=O)N2CCC3(CC2)CC(O)CCO3)cc1 (configuration not stated)	none
